Test system: TGFBR2
Set-up: species or system human, MV4-11 + K-562 + COLO205 + SK-N-BE2 + OVCAR-8
Settings: read-out: apparent Kd; compound concentrations:100 nM and 1000 nM (sheet 'Samples'); n = 1

| Structure (SMILES) | potency estimated from few doses |
| --- | --- |
| c1ccc(-c2n[nH]cc2-c2ccnc(-c3ccc(OCCN4CCOCC4)cc3)c2)nc1 [GW695874X] | 0.758 µM |
| Cl.c1ccc(-c2n[nH]cc2-c2ccnc(-c3ccc(CN4CCOCC4)cc3)c2)nc1 [GW776245A] | 1.23 µM |
| c1ccc(-c2n[nH]cc2-c2ccnc(-c3ccc(OCCn4ccnc4)cc3)c2)nc1 [GW711782X] | 0.719 µM |
| Cc1csc(-c2nc(Nc3ccncc3)c3ccccc3n2)n1 [GW869640X] | 0.75 µM |
| COc1ccc(-c2cc(-c3c[nH]nc3-c3ccccn3)ccn2)cc1 [GW679410X] | 1.29 µM |

Test system: TNIK
Set-up: species or system human, MV4-11 + K-562 + COLO205 + SK-N-BE2 + OVCAR-8
Settings: read-out: apparent Kd; compound concentrations:100 nM and 1000 nM (sheet 'Samples'); n = 1

| Structure (SMILES) | potency estimated from few doses |
| --- | --- |
| c1ccc(-c2n[nH]cc2-c2ccnc(-c3ccc(OCCN4CCOCC4)cc3)c2)nc1 [GW695874X] | 1.17 µM |
| O=C(Nc1n[nH]c2nc(-c3ccc(O)cc3)ccc12)C1CC1 [SB-710363] | 1.63 µM |
| Cc1cc(O)cc(C)c1/C=C/c1cncc(C(N)=O)c1 [GW435821X_KCGS] | 2.4 µM |
| Nc1nc(-c2cccc(Cl)c2)c(-c2ccc3ncccc3n2)s1 [GW780159X] | 2.04 µM |
| c1ccc(-c2n[nH]cc2-c2ccnc(-c3ccc(OCCn4ccnc4)cc3)c2)nc1 [GW711782X] | 0.873 µM |
| COc1ccc(-c2cc(-c3c[nH]nc3-c3ccccn3)ccn2)cc1 [GW679410X] | 1.14 µM |

Source: article PMC11062922 (Nature Chemical Biology, 2023)
